# Data published in article PMC4336329 (PLoS ONE, 2015).
# Screen size: about 310,000 compounds; about 14,000 (4.5%) showed an effect of 50% or more. Effects have a minus sign here. Many of the other results were omitted from the sample, so strong results are more common in it than they were.
# Target: human ether-à-go-go-related gene (hERG) potassium channel (human, UniProt Q12809)
# Assay: primary screen, population patch clamp on CHO cells stably expressing hERG; higher = less effect of the substance
# 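Further: peak tail current of the secondary pulse compared with the same well before compound.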
# Chain of human ether-à-go-go-related gene (hERG) potassium channel (Q12809 whole entry, looked up): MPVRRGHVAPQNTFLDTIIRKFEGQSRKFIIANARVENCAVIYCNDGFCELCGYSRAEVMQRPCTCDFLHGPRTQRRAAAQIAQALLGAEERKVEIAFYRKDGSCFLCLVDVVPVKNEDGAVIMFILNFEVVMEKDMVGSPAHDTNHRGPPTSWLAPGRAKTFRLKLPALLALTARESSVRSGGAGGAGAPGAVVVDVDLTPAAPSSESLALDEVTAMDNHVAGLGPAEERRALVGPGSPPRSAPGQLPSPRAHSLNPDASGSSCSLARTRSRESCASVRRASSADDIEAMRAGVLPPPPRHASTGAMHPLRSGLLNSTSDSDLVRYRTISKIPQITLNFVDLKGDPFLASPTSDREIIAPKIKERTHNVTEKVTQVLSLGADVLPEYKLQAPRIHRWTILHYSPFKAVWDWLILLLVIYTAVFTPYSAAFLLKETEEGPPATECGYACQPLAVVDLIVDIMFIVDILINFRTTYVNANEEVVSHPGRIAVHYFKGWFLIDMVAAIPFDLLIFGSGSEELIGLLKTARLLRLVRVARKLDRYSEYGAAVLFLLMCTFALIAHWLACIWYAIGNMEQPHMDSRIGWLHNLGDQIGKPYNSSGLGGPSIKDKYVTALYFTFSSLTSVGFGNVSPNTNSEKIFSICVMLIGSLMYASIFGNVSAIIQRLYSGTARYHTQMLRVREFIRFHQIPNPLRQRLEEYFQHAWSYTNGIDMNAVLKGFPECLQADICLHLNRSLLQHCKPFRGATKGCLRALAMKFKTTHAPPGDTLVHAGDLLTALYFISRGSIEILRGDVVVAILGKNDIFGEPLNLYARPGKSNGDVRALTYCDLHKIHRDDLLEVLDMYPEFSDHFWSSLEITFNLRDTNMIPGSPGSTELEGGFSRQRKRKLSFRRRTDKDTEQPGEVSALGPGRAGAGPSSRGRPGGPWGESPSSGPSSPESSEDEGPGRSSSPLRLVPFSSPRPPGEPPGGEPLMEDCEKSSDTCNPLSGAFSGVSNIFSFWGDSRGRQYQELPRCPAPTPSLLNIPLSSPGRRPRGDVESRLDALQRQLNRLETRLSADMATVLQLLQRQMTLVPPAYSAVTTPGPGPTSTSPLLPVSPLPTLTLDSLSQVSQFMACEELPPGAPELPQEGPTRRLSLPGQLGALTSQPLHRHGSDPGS
row,SMILES,"hERG current change (%, negative = inhibition) at 10uM [%]"
1,CCn1c(CN2CCN(c3ccc(Cl)cc3)CC2)nc2ccccc21,-55.3
2,COc1ccc(OC)c(S(=O)(=O)Nc2cccc3ccc(O)cc23)c1,6
3,Cc1cccc(N2CCN(C(=O)C3CCCCC3)CC2)c1C,-24.8
4,Cn1c(=O)cc(SCC(=O)NCCCN2CCN(c3ccccc3F)CC2)c2ccccc21,-55.5
5,COc1ccc(C)cc1NC(=O)CN1CCN(S(=O)(=O)c2ccc(Br)cc2)CC1,-30.5
6,COc1ccccc1N1CCN(C(=O)CCSCc2ccccc2F)CC1,4.41
7,O=c1cc([O-])n(Cc2ccc(F)cc2)c(=O)[nH]1.[NH4+],21.7
8,CCCCN(C(=O)c1ccc2c(c1)OCO2)c1c(N)n(CC(C)C)c(=O)[nH]c1=O,-6.58
9,FC(F)(F)c1nc(SCc2ccc(Cl)cc2Cl)n[nH]1,-0.342
10,CC(C)Sc1cc(N2CCCC2)nc(-c2ccccc2)n1,-5.24
11,Cc1ccc(CN2CC[C@H]3C=CCc4cccc(c43)C2)cc1,-22.1
12,Cc1cc(NC(=O)c2cc([N+](=O)[O-])ccc2Cl)no1,8.65
13,Cc1cc(C(=O)NNc2cc(Cl)ccc2Cl)no1,6.55
14,COc1cc(C(=O)N2CCN(CCCc3ccccc3)CC2)cc(OC)c1OC,-9.98
15,O=C(CC(=O)N1CCN(c2ccccn2)CC1)Nc1ccc2nc3n(c(=O)c2c1)CCCCC3,-17.9
16,CC1(C)CC(CCN)(Cc2ccccc2Cl)CCO1 (stereo not drawn),-1.1
17,COc1ccc([C@@H]2CC=C(C(=O)O)CN2S(=O)(=O)c2ccc(Cl)cc2)cc1,7.54
18,Cc1cc(S(=O)(=O)Nc2ccc(C(=O)NCCCN3CCCC3=O)cc2)ccc1F,8.37
19,CCCCOc1ccc(CSc2n[nH]c(C)n2)cc1,-1.41
20,COc1ccc2c(c1O)-c1c(OC)c(OC)cc3c1[C@H](C2)N(C)CC3,-36.5
21,Cc1ccnc2nc(C(=O)OCCOc3cccc(Br)c3)nn12,-27.9
22,CC(=O)Oc1ccc(/C(C)=N\N2CCN(Cc3ccc(Cl)cc3)CC2)cc1,-36.8
23,COCCN(C(=O)Nc1ccccc1OC)c1nc2ccccc2s1,19.9

row,SMILES,"hERG current change (%, negative = inhibition) at 10uM [%]"
1,Cc1nnc(SCC(=O)N2c3ccccc3CC2C)s1 (stereo not drawn),-54.2
2,Cc1cc(C)c(OCC(=O)OCC(=O)N2CCN(C(=O)c3ccco3)CC2)c(C)c1,-30.4
3,Cc1cccc2c1N(N=O)CCC2,-2.33
4,CC(=O)c1cccc(NC(=O)/C(=C\c2ccco2)NC(=O)c2ccco2)c1,-64.3
5,c1cncc(-c2nc(-c3ccc4c(c3)OCCO4)cs2)c1,-4.72
6,CCOC(=O)NC1(C(F)(F)F)N=C(c2ccccc2)NC1=O (stereo not drawn),4.77
7,CC1CCN(CCOc2ccc(Cl)c(Cl)c2)CC1,-46.3
8,Cc1ccc(NC(=S)N(CCN2CCOCC2)Cc2cc3cc4c(cc3[nH]c2=O)OCCO4)cc1,-14.3
9,Cc1cc(Cl)c(OCCCCNC(C)(C)C)c(Br)c1.O=C(O)C(=O)O,-40.7
10,CCN(CC(=O)Nc1c(F)cccc1F)C(=O)CN1C(=O)NC2(CCCC2)C1=O,22.5
11,O=C(NCCN1CCOCC1)c1cc(-c2ccccc2Cl)nc2ccccc12,-15
12,C1=C[C@@H]2CCN(Cc3ccccc3)Cc3cccc(c32)C1,-50.6
13,CC(C)c1ccc(/C=C2\SC(=S)N(CCC(=O)NCCCn3ccnc3)C2=O)cc1,-17.3
14,CC(C)(C)c1cc(CCC(=O)Nc2ccncc2)cc(C(C)(C)C)c1O,-16.6
15,COC(=O)c1sccc1NC(=O)c1c(C)c(-c2cccc(Cl)c2)nc2ccccc12,16.7
16,CCOc1ccc(C(N)=O)cc1OC,6.13
17,COC(=O)C1CCN(C(=O)COc2ccc(N(C)S(=O)(=O)c3ccc(C)cc3)cc2)CC1,-33.8
18,COc1ccc(N2CCN(C(C)=C3C(=O)c4ccccc4C3=O)CC2)cc1,-53.3
19,Cc1cccnc1NCC(O)COc1ccccc1 (stereo not drawn),-37.5
20,COc1ccc(OCCOCC(O)CN2CCOCC2)cc1.Cl (stereo not drawn),4.55
21,O=C(CCN1CCN(Cc2ccccc2)CC1)Nc1cccc(Br)c1,-63
22,O=C(NCc1ccco1)c1cccn2c(=O)c3c4c(sc3nc12)CCCC4,13.6
23,CC(C)(C)C(=O)Nc1ccc(S(=O)(=O)c2ccc(NC(=O)C(C)(C)C)cc2)cc1,18.6

row,SMILES,"hERG current change (%, negative = inhibition) at 10uM [%]"
1,C[C@@H]1CC=C[C@H]2[C@H]1C(=O)N(Cc1ccccc1)[C@H]2c1ccc2ccccc2c1,3.52
2,Cc1cc(C)n(CC(=O)c2ccccc2)c(=O)c1C#N,10.9
3,COc1ccc(NC(=O)CSCc2ccc([N+](=O)[O-])cc2)cc1OC,-17.5
4,OC(COc1ccc2cc(Br)ccc2c1)CN1CCN(c2ccccn2)CC1 (stereo not drawn),1.85
5,COc1ccc(CN2CCN(Cc3cccn3-c3ncccn3)CC2CCO)c(C)c1C (stereo not drawn),-81.6
6,C=CCc1ccc(OC(=O)c2ccccc2)c(OC)c1,5.73
7,CCOc1ccccc1N1CCN(Cc2cccc(OC)c2OC)CC1,-17
8,COC(=O)c1ccccc1NC(=O)c1ccc(COc2cccc3ccccc23)o1,0.342
9,Cc1ccc(-n2c(=O)[nH]c3cc(C(=O)NC4CCN(Cc5ccccc5)CC4)ccc3c2=O)cc1,11.2
10,O=[N+]([O-])c1ccc2nc(NCCCO)nc(-c3ccccc3)c2c1,-22.7
11,Cc1cc(Cl)ccc1NC(=S)N1CCN(Cc2ccc3c(c2)OCO3)CC1,4.84
12,O=c1[nH]c2ccc(Cl)cc2c(-c2ccccc2)c1N1CCN(c2ccccn2)CC1,6.61
13,COc1ccc(S(=O)(=O)N(CC(=O)NCc2ccncc2)c2ccc(C)cc2)cc1OC,-6.77
14,CC(C)(C)c1ccc(OCCC(=O)Nc2cccc(S(=O)(=O)N3CCCCC3)c2)cc1,16.4
15,O=C1c2ccccc2C(=O)c2c1cccc2N1CCN(Cc2ccccc2)CC1,-56.9
16,COc1cccc(CNC(=O)CCC2CCCN(C3CCOCC3)C2)c1 (stereo not drawn),-0.768
17,Cc1ccc(NS(=O)(=O)c2ccc(NC(=O)[C@@H]3CCCC[C@@H]3C(=O)O)cc2)c(C)c1,18
18,Cc1ccc(OCC(=O)Nc2ccc3c(c2)nc(CCN2CCN(C)CC2)n3C)cc1,-55.6
19,c1ccc(Cn2c(SCc3nc4ccccc4s3)nnc2-c2ccco2)cc1,-34.1
20,O=C(c1ccc2nc[nH]c2c1)N1CCN(c2cccc(C(F)(F)F)c2)CC1,-11.4
21,COc1ccccc1/C=C/CN1CCCC(CCC(=O)NCc2ccc(F)c(F)c2)C1 (stereo not drawn),-70
22,O=C(c1nc2ccccn2c1CN1CCC(Cc2ccccc2)CC1)N1CCCC1,-70.7
23,O=C(NCCCC1CCCC1)C1CCC(=O)N(Cc2ccccc2F)C1 (stereo not drawn),-9.03

row,SMILES,"hERG current change (%, negative = inhibition) at 10uM [%]"
1,Cc1ccc(S(=O)(=O)n2c(C)nc3cc(C)ccc32)cc1,-3.01
2,CCOC(=O)c1c(S(=O)(=O)NCc2cccs2)c(C)n(C)c1C,-12.1
3,C/C(=N/NC(=O)C(O)(c1ccccc1)c1ccccc1)c1ccc([N+](=O)[O-])o1,-71.6
4,COc1ccc(OC)c(NC(=O)c2nc(-c3ccccc3)oc2C)c1,-6.31
5,COc1ccc(S(=O)(=O)Nc2ccccc2C)cc1,0.614
6,CCN(CC)S(=O)(=O)c1ccc(-c2cn3ccc(C)cc3n2)cc1,7.52
7,O=C(COC(=O)c1ccc(S(=O)(=O)N2CCCC2)cc1)Nc1ccc(F)cc1F,9.22
8,CCN1CCN(CCCOc2ccccc2-c2ccccc2)CC1.O=C(O)C(=O)O,-66.6
9,Cc1ccccc1NS(=O)(=O)c1ccc(C)c(C(=O)N2CCOCC2)c1,1.47
10,COc1ccc(OC)c(/C=N/NC(=O)Cc2nc3ccccc3[nH]2)c1,5.63
11,CCOC(=O)/C(C#N)=C/c1ccc(N2CCN(C)CC2)cc1,-27.8
12,COc1cc(NC(=O)CCCN2C(=O)NC(C)(C)C2=O)cc(OC)c1,12.2
13,Cc1cc(Br)cc(Cl)c1OCC(=O)N1CCN(C(=O)c2ccco2)CC1,-63.3
14,O=C1O/C(=C\c2ccccc2)c2ccccc21,-57.8
15,O=C1[C@@H]2C(Cc3ccc(O)cc3)NC3(C(=O)Nc4ccc(F)cc43)[C@@H]2C(=O)N1c1ccc(F)cc1 (stereo partly drawn),10.1
16,CCCC(c1nnnn1Cc1ccco1)N1CCN(C(=O)c2ccco2)CC1.Cl (stereo not drawn),-11.8
17,Cc1[nH]c2ccccc2c1C(=O)CSc1nc2ccccc2c(=O)n1CCCN1CCOCC1,-5.57
18,Cc1ccc(SC(C)C(=O)N2CCC(C(N)=O)CC2)cc1 (stereo not drawn),20.1
19,Cc1nc2ccccc2c2oc(C(=O)N3CCN(C4CCCCC4)CC3)cc12,-64.7
20,COc1ccc2nc(N3C(=O)CC(Cc4cc(C)cc(C)c4)C3=O)sc2c1 (stereo not drawn),9.23
21,Cc1nnc(-c2cccc(C(F)(F)F)c2)nc1N1CCOCC1,-74.1
